Measured values: PubChem BioAssay (EPA / NIEHS)
Records with an inconclusive call do not appear. The source made the active and inactive calls. The calls were made as follows: active = hit-call score of the fitted dose curve at least 0.9, where 1 is the maximum; inconclusive = response in the unintended direction; inactive = score below 0.9.

biological target: Hepatocyte nuclear factor 4-alpha (Homo sapiens) (UniProt P41235); assay: ATG_HNF4a_TRANS: Attagene TRANS-FACTORIAL HepG2 Assay for human Hepatocyte Nuclear Factor 4 alpha (HNF4a) (AID 2282982); settings: HepG2 HNF4a transactivation reporter, mRNA readout
Method: ATG_TRANS is a cell-based, multiplexed-readout assay that uses HepG2, a human liver cell line, with measurements taken at 24 hours after chemical dosing in a 24-well plate.ATG_HNF4a_TRANS is one of 30 assay component(s) measured or calculated from the ATG_TRANS assay. It is designed to make measurements of mRNA induction, a form of inducible reporter, as detected with fluorescence intensity signals by Reverse transcription polymerase chain reaction (RT-PCR) and Capillary electrophoresis technology.Data from the assay component ATG_HNF4a_TRANS was analyzed into 1 assay endpoint. This assay endpoint, ATG_HNF4a_TRANS, was analyzed in the positive analysis fitting direction relative to DMSO as the negative control and baseline of activity. Using a type of inducible reporter, measures of mRNA for gain-of-signal activity can be used to understand the reporter gene at the transcription factor-level as they relate to the gene HNF4A. Furthermore, this assay endpoint can be referred to as a primary readout, because this assay has produced multiple assay endpoints where this one serves a reporter gene function. To generalize the intended target to other relatable targets, this assay endpoint is annotated to the nuclear receptor intended target family, where the subfamily is orphan.
Human liver HepG2 cells are transiently transfected with multiple reporter transcription units (MRTUs) in 6-well plates using FuGene 6 reagent (Roche; 3 ml FuGene/1 mg DNA). The MRTU constructs are regulated by a cis-regulating element (promoter). […] A major difference between the CIS and TRANS system is that in CIS activities of endogenous TFs are measured, whereas the TRANS assay evaluates changes in activities of exogenous, chimeric NR-Gal4 proteins. […] At the end of 24 hour incubation, total RNA was isolated using TriZol reagent (Invitrogen). The isolated RNA is then reverse-transcribed using oligo(dT) primer and Mo-MLV reverse transcriptase (Invitrogen) with DNAse I (Ambion) treatment for 30 min. The one-tenth of the produced cDNA was amplified by PCR using Taq DNA polymerase (Invitrogen) and two reporter sequence-specific primers. The PCR products were fluorescently labeled by primer extension with 6-arboxyfluorescein (6-FAM) 5'-labeled reporter sequence-specific primer (2 min at 95 C, 20 s at 68 C and 10 min at 72 C) and these products were digested with 5U of HpaI (New England Biolabs) for 2h at 37 C. The fragments were purified using Qiaquick PCR columns (Qiagen), analyzed on an ABI 3130xL genetic analyzer (Applied Biosystems) with peak positions identified by using a set of X-rhodamine (ROX)-labeled MapMarker1000 molecular weight standards (BioVentures). The raw capillary electrophoresis data was processed using Attagraph software (Attagene).

Hepatocyte nuclear factor 4-alpha (Homo sapiens), sequence (P41235 whole entry, looked up): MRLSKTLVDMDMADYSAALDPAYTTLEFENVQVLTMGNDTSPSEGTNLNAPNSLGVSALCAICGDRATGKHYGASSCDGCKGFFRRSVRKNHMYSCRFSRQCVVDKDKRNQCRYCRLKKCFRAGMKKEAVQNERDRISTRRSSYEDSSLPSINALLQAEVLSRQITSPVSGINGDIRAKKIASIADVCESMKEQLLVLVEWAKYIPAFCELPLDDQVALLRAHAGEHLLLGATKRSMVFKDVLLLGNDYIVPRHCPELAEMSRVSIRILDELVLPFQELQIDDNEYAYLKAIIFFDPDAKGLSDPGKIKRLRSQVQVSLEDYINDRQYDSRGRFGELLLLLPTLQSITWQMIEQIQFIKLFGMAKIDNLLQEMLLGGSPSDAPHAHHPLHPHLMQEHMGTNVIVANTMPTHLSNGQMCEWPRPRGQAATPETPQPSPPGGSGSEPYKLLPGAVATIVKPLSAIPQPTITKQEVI

SMILES	outcome
N#C/C=C/c1ccccc1	inactive
CC(C)Nc1ccc(Nc2ccccc2)cc1	inactive
CCOP(=S)(OCC)SCSc1ccc(Cl)cc1	inactive
OCC1CO1 (stereo not given)	inactive
CCOP(=S)(OCC)SCS(=O)(=O)CC	inactive
CC(O)C(F)(F)C(F)(F)F (stereo not given)	inactive
CCN(CC)c1ccccc1	inactive
c1ccc2c(c1)Nc1ccccc1S2	inactive
CC(O)C#N (stereo not given)	inactive
C=CC(=O)OCC(CC)(COC(=O)C=C)COC(=O)C=C	inactive
CNC(=O)Oc1ccc(N(C)C)c(C)c1	inactive
CCCCN(CCCC)SN(C)C(=O)Oc1cccc2c1OC(C)(C)C2	inactive
CCN(CC)C1CCCCC1	inactive
Oc1ccccc1Br	inactive
CCOC(=O)c1ccccc1C(=O)OCC	inactive
O=C(O)C(F)(F)OC(F)(F)C(F)(F)OC(F)(F)F	inactive
Cc1ccc(C(=O)Cl)cc1	inactive
COC(=O)C(F)(F)C(F)(F)OC(F)(C(F)(F)F)C(F)(F)OC(F)=C(F)F (stereo not given)	inactive
CC1=C(C(=O)Nc2ccccc2)S(=O)(=O)CCO1	inactive
O=C(O)CF	inactive

SMILES	outcome
CCCCOCC1CO1 (stereo not given)	inactive
COP(=O)(CCC(=O)NCO)OC	inactive
N#Cc1c(-c2ccc(Cl)cc2)[nH]c(C(F)(F)F)c1Br	inactive
O=C(O)C=CC(F)(C(F)(F)F)C(F)(F)F	inactive
O=c1ssc(Cl)c1Cl	inactive
O=C(O)C(F)(OC(F)(F)C(F)(F)C(F)(F)F)C(F)(F)F (stereo not given)	inactive
CCOP(=S)(OCC)SCn1nnc2ccccc2c1=O	inactive
Cc1ccc([N+](=O)[O-])cc1C	inactive
O=C(O)C(F)(F)C(F)(F)C(=O)O	inactive
O=S(=O)(F)C(F)(F)C(F)(F)C(F)(F)C(F)(F)C(F)(F)C(F)(F)C(F)(F)C(F)(F)F	inactive
CCCCCCCc1ccc(O)cc1	inactive
CCNc1nc(Cl)nc(NC(C)(C)C)n1	inactive
O=C(O)C1C(C(=O)O)C2(Cl)C(Cl)=C(Cl)C1(Cl)C2(Cl)Cl (stereo not given)	inactive
CCCCOCCOP(=O)(OCCOCCCC)OCCOCCCC	inactive
Nc1ccc([N+](=O)[O-])cc1Cl	inactive
O=S(=O)(c1ccc(O)cc1)c1ccc(O)cc1	inactive
C=CC(=O)OCC(F)(F)C(F)F	inactive
OCC(F)(F)OC(F)(F)C(F)(F)OC(F)(F)C(F)(F)OC(F)(F)CO	inactive
FC(F)(F)C(F)(C(F)(F)F)C(F)(F)C(F)(F)CC1CO1 (stereo not given)	inactive
N#Cc1ccc(O)cc1	inactive
